Reference: PubChem BioAssay (NCATS)
Records with an inconclusive call do not appear. A call without a number means that no potency is given here. Active and inactive are the calls of the source. Unless noted, calls follow the shape of the dose curve; as a rule, active = well fitted inhibition curve with a large enough effect in the repeat runs; inconclusive = weak or mixed curves; inactive = no such curve, though single readings can be large or run the other way. Numbered stars: 1 amine (or outer) side, 2 acyl side, 3 side chain; on linkers, the order of the positions; unused ones are H or OH. Bridge positions count the residues as written; N and C are the ends. Square brackets hold non-standard residues; d marks the D form. Peptide text beside a SMILES is read from it. I, II: the chains in the order shown. Actinocin(9to1) = Cc1c2oc3c(C)ccc(C(=O)[*:1])c3nc-2c(C(=O)[*:2])c(N)c1=O; NMeV = CN[C@H](C(=O)O)C(C)C; Sar = CNCC(=O)O

biological target: Cytochrome P450 2C9 (Homo sapiens) (UniProt P11712); experiment: Cytochrome P450 family 2 subfamily C member 9 (CYP2C9) small molecule antagonists: luciferase biochemical (cell-free) qHTS assay (AID 1645842); settings: P450-Glo CYP2C9 enzyme assay, luciferin luminescence; series mostly up to 57.4 µM; also: nearly all actives have a fitted effect of over 55% in size; also: potency is read from the fitted curve at half-maximal effect
Sequence (P11712 whole entry, looked up): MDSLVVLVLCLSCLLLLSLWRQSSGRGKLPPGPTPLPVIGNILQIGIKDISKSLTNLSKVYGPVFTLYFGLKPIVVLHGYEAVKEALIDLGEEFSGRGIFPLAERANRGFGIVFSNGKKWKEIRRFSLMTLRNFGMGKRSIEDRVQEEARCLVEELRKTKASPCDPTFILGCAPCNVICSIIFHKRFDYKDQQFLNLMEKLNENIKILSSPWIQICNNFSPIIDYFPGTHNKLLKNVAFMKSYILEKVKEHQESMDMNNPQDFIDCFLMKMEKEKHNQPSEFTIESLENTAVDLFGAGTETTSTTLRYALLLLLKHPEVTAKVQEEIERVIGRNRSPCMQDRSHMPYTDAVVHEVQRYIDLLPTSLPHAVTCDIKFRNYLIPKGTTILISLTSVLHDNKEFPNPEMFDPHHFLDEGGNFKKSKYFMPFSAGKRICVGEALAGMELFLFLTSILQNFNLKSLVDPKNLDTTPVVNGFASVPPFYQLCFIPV
Summary of the method: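 Luminescence, after 20 min with luciferin detection reagent, reflected CYP2C9 turnover during a 1 h NADPH-driven reaction at 37C. Enzyme-substrate mix contained 0.4% bovine serum albumin and was preincubated with compound 10 min at room temperature.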

Row | Compound | Potency
1 | CC[N+](CC)(CC)CC | inactive
2 | NCCc1cc(O)c(O)cc1O | inactive
3 | COC[C@@H](NC(C)=O)C(=O)NCc1ccccc1 | inactive
4 | CC(C)CC(N(C)C)C1(c2ccc(Cl)cc2)CCC1 (stereo not drawn) | inactive
5 | CC(=O)[C@H]1CC[C@H]2[C@@H]3CC[C@H]4C[C@](C)(O)CC[C@]4(C)[C@H]3CC[C@]12C | inactive
6 | NN=C(N)N | inactive
7 | O=C(NC(O)C(Cl)(Cl)Cl)NC(O)C(Cl)(Cl)Cl (stereo not drawn) | inactive
8 | CN1C[C@H](CNC(=O)OCc2ccccc2)C[C@@H]2c3cccc4c3c(cn4C)C[C@H]21 | inactive
9 | c1ccc(C2CC2)c(OCC2=NCCN2)c1 | inactive
10 | N#CC(C#N)=Cc1ccc(O)c(O)c1 | inactive
11 | COc1ccccc1N1CCNCC1 | inactive
12 | CCCN1CCC[C@@H]2Cc3[nH]ncc3C[C@H]21 | inactive
13 | CN(C)CCc1ccc(O)cc1 | inactive
14 | O=C(O)c1ccc2[nH]cc(CCCCN3CC=C(c4ccccc4)CC3)c2c1 | inactive
15 | C#CCOC(C(=O)OCCN(C)C)(c1ccccc1)c1ccccc1 | 0.776 µM (active)
16 | CCN(CC)CCOC(=O)C(O)(c1ccccc1)c1ccccc1 | inactive
17 | CC1OC(C)OC(C)O1 (stereo not drawn) | inactive
18 | Clc1cccc(N2CCNCC2)c1 | inactive
19 | CC(C)=CCOc1c2occc2cc2ccc(=O)oc12 | 0.347 µM (active)
20 | O=C1NCN(c2ccccc2)C12CCN(CC1COc3ccccc3O1)CC2 (stereo not drawn) | 6.17 µM (active)
21 | CNCC(O)c1ccc(O)cc1 (stereo not drawn) | inactive
22 | CCC1(C2=NCCN2)Cc2ccccc2O1 (stereo not drawn) | inactive
23 | c1ccc2c(c1)OCC(C1=NCCN1)O2 (stereo not drawn) | inactive
24 | NP(N)(=O)NC(=O)c1ccc(F)cc1 | inactive
25 | O=C(O)C(=O)c1cn(Cc2ccccc2)c2ccc(-c3ccc(OC(F)(F)F)cc3)cc12 | 16.9 µM (active)
26 | Cc1ccc2c(c1)C1CN(C)CCC1N2 (stereo not drawn) | inactive
27 | Cc1cccc(C)c1NC(=O)CN1CCCC1=O | inactive

test system: not listed separately; experiment: Cytotoxicity counterscreen for inhibitors of SARS-CoV-2 cell entry (AID 1645845; calls by dose curve; also: nearly all actives have a fitted effect of over 50% in size); settings: cell viability (SARS-CoV-2 entry assay cells); series mostly up to 57.1 µM
Summary of the method: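 Expi293F/hACE2 cells seeded overnight; cpd pin-transferred in DMSO, 1 h preincubation, + media, 48 h 37 C 5% CO2; ATPLite 1step luminescence; normalized to cells and no cells.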

Row | Compound | Potency
28 | COC[C@@H](NC(C)=O)C(=O)NCc1ccccc1 | inactive
29 | CC(C)CC(N(C)C)C1(c2ccc(Cl)cc2)CCC1 (stereo not drawn) | inactive
30 | NN=C(N)N | inactive
31 | COC[C@H]1OC(=O)c2coc3c2[C@@]1(C)C1=C(C3=O)C2CCC(=O)[C@@]2(C)C[C@H]1OC(C)=O (stereo partly drawn) | inactive
32 | Cc1c2oc3c(C)ccc(C(=O)N[C@@H]4C(=O)N[C@H](C(C)C)C(=O)N5CCC[C@H]5C(=O)N(C)CC(=O)N(C)[C@@H](C(C)C)C(=O)O[C@@H]4C)c3nc-2c(C(=O)N[C@@H]2C(=O)N[C@H](C(C)C)C(=O)N3CCC[C@H]3C(=O)N(C)CC(=O)N(C)[C@@H](C(C)C)C(=O)O[C@@H]2C)c(N)c1=O (I: T[dV]P[Sar][NMeV] / II: T[dV]P[Sar][NMeV]; ester I:1-I:C, II:1-II:C; linker I:N-II:N via Actinocin(9to1)) | inactive
33 | OCCN1CCN(CCCN2c3ccccc3Sc3ccc(C(F)(F)F)cc32)CC1 | inactive
34 | CC1(CN2CCC(n3c(=O)[nH]c4ccccc43)CC2)OCc2ccccc2-n2cccc21 (stereo not drawn) | inactive
35 | O=C(CCCN1CCC(O)(c2ccc(Cl)cc2)CC1)c1ccc(F)cc1 | inactive
36 | CNCC(O)c1ccc(O)cc1 (stereo not drawn) | inactive
37 | CC(O)(CS(=O)(=O)c1ccc(F)cc1)C(=O)Nc1ccc(C#N)c(C(F)(F)F)c1 (stereo not drawn) | inactive
38 | Cc1cccc(C)c1NC(=O)CN1CCCC1=O | inactive
